GLP1R ag: activates the human GLP-1 receptor. P43220. actives 0.007% (n = 380,000). AID 624172. HEK293 GLP-1R CRE-luciferase, luminescence, 4-6 h; cells express a hypersensitive GLP-1R form. Potency, µM (highest dose often 45.6 µM), inactives show at the top dose activation, hits mostly activators; note: % of control where 0% means no effect
GLP-1R inv ag: inverse agonists of human GLP-1 receptor | P43220 | HEK293 GLP-1R CRE-luciferase, luminescence, 24 h; GLP-1R form is constitutively active | Potency, µM (titrated, usually from 38.3 µM), for the others: top-dose activity change, negative = inhibition, usual class: inhibitors | actives 1.6% (n = 410,000) | AID 624417; note: % is set by controls: 0 for no effect and ±100 for the full control effect; nearly all actives have a fitted effect of over 55% in size
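Assay principle: reduced luminescence from a cAMP-responsive reporter in HEK293 cells co-expressing a constitutively active GLP-1R. Conditions: 24 hr compound incubation, 37 deg C, 5% CO2.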
PTHR1 ag: activates the human parathyroid hormone receptor PTHR1; HEK293 GP2 PTHR1 cells, GloSensor cAMP luminescence, 1 h; Potency, µM (titrated, usually from 115 µM), without a hit: top-dose activation, actives largely listed as activators; actives 0.075% (n = 410,000); note: nearly all actives have a fitted effect of over 55% in size
Target sequence (Q03431 whole entry, looked up): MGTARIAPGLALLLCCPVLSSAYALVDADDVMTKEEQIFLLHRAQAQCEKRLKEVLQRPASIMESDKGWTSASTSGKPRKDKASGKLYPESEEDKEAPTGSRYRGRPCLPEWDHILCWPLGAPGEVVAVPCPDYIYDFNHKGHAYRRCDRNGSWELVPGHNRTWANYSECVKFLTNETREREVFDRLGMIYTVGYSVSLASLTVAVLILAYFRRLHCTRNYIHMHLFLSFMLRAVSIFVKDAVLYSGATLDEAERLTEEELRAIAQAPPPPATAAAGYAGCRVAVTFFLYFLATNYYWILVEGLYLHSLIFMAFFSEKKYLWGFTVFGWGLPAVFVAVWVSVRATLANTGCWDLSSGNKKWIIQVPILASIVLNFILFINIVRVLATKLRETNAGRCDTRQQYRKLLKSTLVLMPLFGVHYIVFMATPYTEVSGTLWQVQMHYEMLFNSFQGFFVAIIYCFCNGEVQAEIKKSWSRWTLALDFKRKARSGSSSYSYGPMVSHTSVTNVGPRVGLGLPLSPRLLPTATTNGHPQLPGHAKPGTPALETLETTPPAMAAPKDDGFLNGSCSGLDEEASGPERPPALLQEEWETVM
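HEK-293-derived GP2 cells expressing PTHR1 and a GloSensor cAMP reporter, 3,000/well, plated overnight, given luciferin plus IBMX (each 0.5 mM as added) for 1 h at 37 °C, then compound for 1 h at 37 °C. Luminescence was read after 15 min at room temperature.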
GLP1R cytotox: cytotoxic in the GLP-1 receptor inverse agonist counter-screen; HEK293 cAMP-luciferase reporter cells, luminescence, 24 h; Potency, µM (doses to about 38.3 µM), for the others: at the top dose activity change, negative = inhibition, most hits filed as inhibitors; actives 0.13% (n = 410,000); AID 624418;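 note: loss of luciferase light is scored as toxicity; % is set by controls: 0 for no effect and ±100 for the full control effect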
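Step one: seed cells (200 cells/uL, DMEM with 10% Nu serum, 1% pen-strep). Step two: 12-hour incubation at 37 deg C. Step three: pin 23 nL compound, incubate 24 hr. Step four: add luciferase reagent, read luminescence 12 min later.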
* marks the source's active call; other numbers are inactive results; [ ] = another dose, or the depositor's remark. A selection: hits, their analogues and other compounds. The true share with any hit is near 1.7%. Calls come from the whole dose curve; as a rule, active = well fitted curve in the direction sought with a large enough effect; inconclusive = small, poorly fitted or top-dose-only effect, or another doubt; inactive = no such curve, though single readings can be large; an effect the other way counts as inactive or inconclusive. Potency is the fitted concentration of half-maximal effect.

For O=C(NC(=S)N1CCN(c2c(Cl)cccc2[N+](=O)[O-])CC1)c1cccs1 the results were GLP1R ag 0%, GLP-1R inv ag 0%, PTHR1 ag -28% and GLP1R cytotox 7.1µM*.
CCc1nnc(SCc2ccc(F)cc2Cl)c2cc3sc(C)cc3n12 was read as GLP-1R inv ag 2%, PTHR1 ag -3% and GLP1R cytotox 6%.
CCOC(=O)C1(CCOc2ccccc2)CCN(Cc2nccn2CC)CC1 was read as GLP1R ag 20%, GLP-1R inv ag 10µM*, PTHR1 ag -9% and GLP1R cytotox inconclusive.
Cc1ccc(S(=O)(=O)NCCc2cn3c(C)csc3n2)cc1 was read as GLP-1R inv ag 11%, PTHR1 ag -1% and GLP1R cytotox 1%.
Screening CCN(CC)C(C(=O)Nc1ccc(C(C)C)cc1)c1ccc2c(c1)OCO2 (configuration not stated) returned GLP1R ag 0%, GLP-1R inv ag 7.1µM*, PTHR1 ag -5% and GLP1R cytotox inconclusive.
For O=C(NNc1cc(Cl)ccc1Cl)C1CCC1 the results were GLP1R ag 5%, GLP-1R inv ag 3.2µM*, PTHR1 ag inactive and GLP1R cytotox -25%.
CCc1cccc(CC)c1NC(=S)NCCc1ccc(O)c(O)c1 was read as GLP1R ag -3%, GLP-1R inv ag inconclusive, PTHR1 ag -17% and GLP1R cytotox -13%.
For COc1ccc(OCC(=O)N2c3ccccc3CC2C)c([N+](=O)[O-])c1 (configuration not stated) the results were GLP1R ag 19%, GLP-1R inv ag inconclusive, PTHR1 ag inactive and GLP1R cytotox -7%.
`Fc1ccccc1-c1ccc(/C=N/Nc2nc3ccccc3[nH]2)o1` gave GLP1R ag 17%, GLP-1R inv ag inconclusive, PTHR1 ag -46% and GLP1R cytotox 12%.
For Cc1nn(CC(=O)NC2CCS(=O)(=O)C2)c(C)c1[N+](=O)[O-] (configuration not stated) the results were GLP1R ag -2%, GLP-1R inv ag -1%, PTHR1 ag inactive and GLP1R cytotox 19%.
C[C@]12c3[nH]c4ccc(Cl)cc4c3CCN1C(=O)[C@@H](CC(=O)NCC13CC4CC(CC(C4)C1)C3)C[C@@H]2C(=O)N1CCOCC1 was read as GLP1R ag 2%, GLP-1R inv ag 10µM*, PTHR1 ag -2% and GLP1R cytotox -9%.
Screening COc1ccc(OCc2cc(C(=O)NCC3CCOCC3)no2)c(Cl)c1 returned GLP1R ag 16%, GLP-1R inv ag -22%, PTHR1 ag -30% and GLP1R cytotox -9%.
For Cc1c(C(=O)OCC(=O)N2CCCC(C)C2)oc2ccccc12 (configuration not stated) the results were GLP1R ag 16%, GLP-1R inv ag 10µM*, PTHR1 ag inactive and GLP1R cytotox 11%.
`Nc1nc(-c2ccccc2)nc2nonc12` gave GLP1R ag -1%, GLP-1R inv ag 13%, PTHR1 ag -9% and GLP1R cytotox -8%.
`Nc1c(-c2ccccc2)cnn1-c1cccc(Cl)c1` gave GLP1R ag 2%, GLP-1R inv ag inconclusive, PTHR1 ag -37% and GLP1R cytotox -1%.
CCOC(=O)C(Oc1ccc2c(-c3ccccc3)cc(=O)oc2c1)c1ccccc1 (configuration not stated) was read as GLP1R ag 14%, GLP-1R inv ag 11µM*, PTHR1 ag -6% and GLP1R cytotox 24%.
For O=C(CSc1nnc(-c2ccc(C(F)(F)F)cn2)s1)c1ccc(Cl)cc1 the results were GLP1R ag 4%, GLP-1R inv ag 4%, PTHR1 ag inactive and GLP1R cytotox -1%.
`CCc1ccc(-c2cc(C)no2)cc1S(=O)(=O)NC(C)Cc1ccco1` (configuration not stated) gave GLP1R ag 28%, GLP-1R inv ag 3.5µM*, PTHR1 ag -9% and GLP1R cytotox -9%.
For CC(C)(C)NC(=O)C(c1ccccc1)n1c(=O)c(-c2ccccc2)nc2ccccc21 (configuration not stated) the results were GLP-1R inv ag 11µM*, PTHR1 ag -15% and GLP1R cytotox -2%.
Screening CNC(=S)N=Nc1c(O)[nH]c2ccccc12 returned GLP1R ag 2%, GLP-1R inv ag -3%, PTHR1 ag inactive and GLP1R cytotox 11µM*.
`Cc1ccc2cc(NC(=O)c3ccc(C(C)(C)C)cc3)ccc2n1` gave GLP1R ag -4%, GLP-1R inv ag 4µM*, PTHR1 ag -29% and GLP1R cytotox -35%.
`COc1ccc2c(=O)c(C)c(-c3ccccc3)oc2c1CN(C)C` gave GLP1R ag 3%.
Screening COc1cc(-c2noc(-c3cc(C)[nH]n3)n2)cc(OC)c1OC returned GLP-1R inv ag 27%, PTHR1 ag inactive and GLP1R cytotox 1%.
For Fc1ccc(OCCOCCN2CCCC2)cc1 the results were GLP1R ag 3%, GLP-1R inv ag 16%, PTHR1 ag -9% and GLP1R cytotox -6%.
For CCOc1cccc(CN2CCCC(N3CCN(c4cccc(Cl)c4)CC3)C2)c1O (configuration not stated) the results were GLP1R ag -3%, GLP-1R inv ag 10µM*, PTHR1 ag -9% and GLP1R cytotox -21%.
Screening O=C(Nc1cccc(C(=O)O)c1)Nc1ccccc1Cl returned GLP1R ag -4%, GLP-1R inv ag 4.5µM*, PTHR1 ag -31% and GLP1R cytotox -2%.
`Cc1ccc(NC(=O)C(Cc2ccccc2)n2cccc2)cc1` (configuration not stated) gave GLP1R ag 6%, GLP-1R inv ag inconclusive, PTHR1 ag -20% and GLP1R cytotox -5%.
`CC(C)(C)NC(=O)CSc1ncnc2c1nnn2Cc1ccccc1Cl` gave GLP1R ag -11%, GLP-1R inv ag 4µM*, PTHR1 ag -13%[57.5 µM] and GLP1R cytotox -27%.
Screening Cc1ccc(NC(=S)N=Nc2c(O)[nH]c3ccccc23)cc1 returned GLP1R ag 11%, GLP-1R inv ag inconclusive, PTHR1 ag -4% and GLP1R cytotox 4µM*.
`CCN(CCCNC(=O)CCc1nc(-c2ccc(C)cc2)no1)c1cccc(C)c1` gave GLP1R ag 4%, GLP-1R inv ag 10µM*, PTHR1 ag -19% and GLP1R cytotox 5%.
Screening CCOc1ccc2nc(NC(=O)c3ccccc3)sc2c1 returned GLP-1R inv ag inconclusive, PTHR1 ag -32% and GLP1R cytotox 1%.
`CCN1C(=O)c2ccccc2Sc2ccc(NC(=O)Nc3ccc(C(C)=O)cc3)cc21` gave GLP-1R inv ag inconclusive, PTHR1 ag -55% and GLP1R cytotox 1%.

Compound activity (PubChem)
